Experimental data: PubChem BioAssay (EPA / NIEHS)
Several values for one entry are separate records, joined by “and”; a condition that tells them apart may be missing. Equal entries are not always repeated. Some structures have more than one record in an assay (separate samples or runs), and their calls can disagree. Activity calls are given as the source filed them. How the source made its calls: active means hit-call score of the fitted dose curve at least 0.9, where 1 is the maximum; inactive means score below 0.9.

read-out: Basic fibroblast growth factor (bFGF), FGF2 (gene 2247); assay: BSK_MyoF_bFGF: BioMAP Diversity Plus: MyoF Assay for Basic fibroblast growth factor (bFGF) Biomarker Activity (AID 2284246); conditions: primary human lung fibroblasts
Procedure: BSK_MyoF is a cell-based, multiplexed-readout assay that uses lung fibroblasts, a human […] primary cell, with measurements taken at 24 hours after chemical dosing in a microplate: 96-well plate.BSK_MyoF_bFGF is an assay component measured in the BSK_MyoF assay. It measures bFGF antibody related to regulation of gene expression using ELISA technology.Data from the assay component BSK_MyoF_bFGF was analyzed at the endpoint, BSK_MyoF_bFGF, in the positive analysis fitting direction relative to DMSO as the negative control and baseline of activity. Using a type of binding reporter, gain or loss-of-signal activity can be used to understand protein changes. To generalize the intended target to other relatable targets, this assay endpoint is annotated to the 'growth factor' intended target family, where the subfamily is 'basic fibroblast growth factor '.
The levels of cell surface (or secreted, indicated by the prefix "s") biomarker endpoints were measured by ELISA. Overt cytotoxicity to cells in confluent adherent cultures (all systems other than the BT system) was assessed by measuring total protein levels using sulforhodamine B (SRB) staining in parallel cultures at the time of biomarker measurements, indicated as SRB endpoints. For proliferation assays for adherent cell types, individual cell types are cultured at sub-confluence and relative cell numbers quantified by SRB staining at time points optimized for each system (48 h: 3C and CASM3C systems; 72 h: BT and HDF3CGF systems; 96 h: SAg system). SRB was performed by staining cells with 0.1% SRB after fixation with 10% TCA and reading wells at 560 nm.Viability and proliferation of PBMC (T cells) was quantified by Alamar Blue reduction for the SAg and BT systems. For PBMC viability (referred to as PBMC Cytotoxicity within the assay endpoint names), cells were plated (75,000/well in a 96-well plate) and then chemical samples added for 1 h before addition of activators, SEB and TSST-1 (20 ng/mL final concentration each). Cells were incubated for 90 h. Then, Alamar Blue (20 uL/well) (Invitrogen, Cat DAL1100) was added for 6 h, and the plates were read with a fluorescence microplate reader at 546/580 nm (excitation/emission). For PBMC proliferation, cells were plated and activated as above but incubated for only 16 h prior to addition of Alamar Blue. Plates were read after 6 h.

Row | Compound | outcome | AC50
1 | O=S(=O)(OCC(F)(F)F)C(F)(F)C(F)(F)C(F)(F)C(F)(F)F | inactive | –
2 | O=S(=O)(O)CCC(F)(F)C(F)(F)C(F)(F)C(F)(F)C(F)(F)C(F)(F)C(F)(F)C(F)(F)F | inactive | –
3 | O=C(O)CCC(F)(F)C(F)(F)C(F)(F)F | inactive | –
4 | OCC(O)CC(F)(F)C(F)(F)C(F)(F)C(F)(F)F (stereo not given) | inactive | –
5 | OCC(F)(F)C(F)(F)C(F)(F)CO | inactive | –
6 | O=C(c1ccccc1)c1ccc(O)cc1O | inactive | –
7 | O=C(O)CCC(F)(F)C(F)(F)C(F)(F)C(F)(F)C(F)(F)C(F)(F)C(F)(F)F | inactive | –
8 | Brc1nc2ccccc2s1 | inactive | –
9 | OC(O)C(F)(F)C(F)(F)F | inactive | –
10 | O=C(Cl)C(F)(F)C(F)(F)C(F)(F)C(F)(F)C(F)(F)C(F)(F)C(F)(F)F | inactive | –
11 | CN(C(=O)C(F)(F)C(F)(F)C(F)(F)F)[Si](C)(C)C | inactive | –
12 | CCN(CCO)S(=O)(=O)C(F)(F)C(F)(F)C(F)(F)C(F)(F)C(F)(F)C(F)(F)C(F)(F)C(F)(F)F | inactive | 43 µM (active)
13 | C=C(C)C(=O)OCC(F)(F)C(F)(F)C(F)(F)C(F)F | inactive | –
14 | NS(=O)(=O)C(F)(F)C(F)(F)C(F)(F)C(F)(F)C(F)(F)C(F)(F)F | inactive | –
15 | O=C(O)C(F)(F)C(F)(F)C(F)(F)OC(F)(C(F)(F)F)C(F)(F)F | inactive | –
16 | COC(F)(C(F)F)C(F)(F)F (stereo not given) | inactive | –
17 | O=C=Nc1cccc2c(N=C=O)cccc12 | inactive | –
18 | O=S(=O)(Cl)C(F)(F)C(F)(F)C(F)(F)C(F)(F)C(F)(F)C(F)(F)C(F)(F)C(F)(F)F | inactive | –
19 | Cc1cc(C)c(O)c(C(C)(C)C)c1 | – | 36.8 µM (active)

Row | Compound | outcome | AC50
20 | O=C(O)C(F)(F)C(F)(F)C(F)(F)OC(F)(F)F | inactive | –
21 | O=C(Cl)C(F)(F)C(F)(F)C(F)(F)C(F)(F)C(F)(F)C(F)(F)F | inactive | –
22 | OCC(O)CC(F)(F)C(F)(F)C(F)(F)C(F)(F)C(F)(F)C(F)(F)C(F)(F)C(F)(F)F (stereo not given) | inactive | –
23 | O=C(O)C(F)(F)OC(F)(F)C(F)(F)OC(F)(F)C(F)(F)OC(F)(F)F | inactive | –
24 | C[Si](Cl)(Cl)CCC(F)(F)C(F)(F)C(F)(F)C(F)(F)C(F)(F)C(F)(F)F | inactive | –
25 | C=CC(=O)OCC(F)(F)C(F)(F)C(F)(F)COC(=O)C=C | – | 15.9 µM (active) and 14.7 µM (active)
26 | OCCCC(F)(F)C(F)(F)C(F)(F)C(F)(F)C(F)(F)C(F)(F)C(F)(F)C(F)(F)F | – | 10.1 µM (active) and 9.64 µM (active)
27 | OCC(F)(F)C(F)(F)C(F)(F)C(F)(F)C(F)(F)C(F)(F)C(F)(F)C(F)(F)CO | inactive | 54.4 µM (active)
28 | NCC(F)(F)C(F)(F)C(F)(F)C(F)(F)C(F)(F)C(F)(F)C(F)(F)C(F)(F)F | inactive | –
29 | CC(C)CCCC(C)CCO (stereo not given) | inactive | –
30 | CC1=CC2C3C=CC(C3)C2C1C (stereo not given) | inactive | –
31 | O=S(=O)(O)CCC(F)(F)C(F)(F)C(F)(F)C(F)(F)F | inactive | –
32 | CCN(CC)c1ccc(N=Nc2ccccc2)cc1 | inactive | –
33 | FC(F)(F)C(F)(F)C(F)(F)CC1CO1 (stereo not given) | inactive | –
34 | O=C(F)C1(F)C(F)(F)C(F)(F)C(F)(F)C(F)(F)C1(F)F | inactive | –
35 | C[C@]12CC[C@H]3C(=CCc4cc(O)ccc43)[C@@H]1CCC2=O | inactive | –
36 | Nc1cc([N+](=O)[O-])cc(Cl)c1O | inactive | –
37 | CCN(CC)c1ccc(C=O)c(O)c1 | inactive | –
38 | CCN(CC)c1ccc(C=O)cc1 | inactive | –
